Several values for one entry are separate records, joined by “and”; a condition that tells them apart may be missing. Equal values may be shown once. Activity calls are given as the source filed them. Unless noted, calls follow the shape of the dose curve; as a rule, active = well fitted curve in the direction sought with a large enough effect in the repeat runs; inconclusive = weak or mixed curves; inactive = no such curve, though single readings can be large; an effect the other way counts as inactive or inconclusive.
Key:
[1] = qHTS assay to identify small molecule antagonists of the thyroid receptor (TR) signaling pathway - cell viability counter screen (AID 743064); also: nearly all actives have a fitted effect of over 50% in size; also: potency is read from the fitted curve at half-maximal effect
Outline: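 GH3.TRE-Luc rat pituitary cells dosed after 4 hr plating, co-stimulated with T3 at 1 nM final, incubated 23.5 h at 37 C. Viability measured in the same wells by CellTiter-Fluor fluorescence after 30 min further at 37 C.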

[2] = qHTS assay to identify small molecule antagonists of the thyroid receptor (TR) signaling pathway (AID 743065); also: nearly all actives have a fitted effect of over 55% in size; also: potency is read from the fitted curve at half-maximal effect
Outline: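 Antagonism measured as loss of luciferase signal in GH3 cells stably carrying a TRE-luciferase reporter, co-treated with compound and T3 (1 nM final) for 23.5 h at 37 C. Viability was read in the same well by CellTiter-Fluor.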

[3] = qHTS assay to identify small molecule antagonists of the estrogen receptor alpha (ER-alpha) signaling pathway - cell viability counter screen (AID 743074; calls by dose curve;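 also: HEK293 cells carrying ER-alpha-UAS-bla reporter stimulated with 17beta-estradiol; nearly all actives have a fitted effect of over 45% in size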; also: potency is read from the fitted curve at half-maximal effect)
[4] = molecular target: Estrogen receptor (Homo sapiens) (UniProt P03372); test: qHTS assay to identify small molecule agonists of the estrogen receptor alpha (ER-alpha) signaling pathway (AID 743075; calls by dose curve;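 also: HEK293 GripTite cells with ER-alpha and UAS-driven beta-lactamase reporter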; also: potency is read from the fitted curve at half-maximal effect)
[5] = qHTS assay to identify small molecule antagonists of the estrogen receptor alpha (ER-alpha) signaling pathway using the BG1 cell line - cell viability counter screen (AID 743081);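 also: compound given together with 17beta-estradiol as the ER stimulus; nearly all actives have a fitted effect of over 45% in size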; also: potency is read from the fitted curve at half-maximal effect
[6] = molecular target: Aromatase (Homo sapiens) (UniProt P11511); test: qHTS assay to identify aromatase inhibitors (AID 743083); also: nearly all actives have a fitted effect of over 55% in size; also: potency is read from the fitted curve at half-maximal effect
[7] = qHTS assay to identify aromatase inhibitors - cell viability counter screen (AID 743084);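 also: cells stimulated with testosterone during compound exposure; nearly all actives have a fitted effect of over 55% in size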; also: potency is read from the fitted curve at half-maximal effect
[8] = molecular target: Aryl hydrocarbon receptor (Homo sapiens) (UniProt P35869); test: qHTS assay to identify small molecule that activate the aryl hydrocarbon receptor (AhR) signaling pathway (AID 743085); also: nearly all actives have a fitted effect of over 15% in size; also: potency is read from the fitted curve at half-maximal effect;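 as to activation: HG2L7.5c1 human HepG2 liver cells with stably integrated DRE-driven firefly reporter; series mostly up to about 70 µM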
Outline: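 HepG2 cells stably carrying a 20-DRE firefly luciferase reporter (HG2L7.5c1) treated with compound for 24 hr at 37C. Luciferase read by ONE-Glo luminescence, with CellTiter-Fluor viability read first.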

[9] = qHTS assay to identify small molecule antagonists of the peroxisome proliferator-activated receptor gamma (PPARg) signaling pathway - cell viability counter screen (AID 743194); also: nearly all actives have a fitted effect of over 55% in size; also: potency is read from the fitted curve at half-maximal effect
Outline: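 Viability was measured as CellTiter-Glo luminescence in GeneBLAzer PPARg UAS-bla HEK293H cells. These cells had been exposed 17 h at 37 C to compounds together with rosiglitazone at 50 nM final, with the beta-lactamase readout taken in the same wells.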

[10] = qHTS assay for small molecule agonists of the antioxidant response element (ARE) signaling pathway - cell viability counter screen (AID 743203; calls by dose curve; also: nearly all actives have a fitted effect of over 55% in size; also: potency is read from the fitted curve at half-maximal effect)
Outline: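 CellSensor ARE-bla HepG2 cells, 2,000 per well, rested 5 hrs at 37C/5% CO2, then exposed to compound in DMSO for 16 hrs; viability read as CellTiter-Glo luminescence after 30 min at room temperature, in the reporter wells.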

[11] = qHTS assay for small molecule activators of the heat shock response signaling pathway - cell viability counter screen (AID 743209); also: nearly all actives have a fitted effect of over 50% in size; also: potency is read from the fitted curve at half-maximal effect
Outline: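 CellSensor HSE-bla HeLa cells, plated overnight at 37 C/5% CO2, were exposed to compounds in DMSO for 5 h at 37 C. Viability was then read in the same wells by CellTiter-Glo luminescence after 30 min at room temperature.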

[12] = test system: thyroid hormone receptor (rat, GH3 cells); test: qHTS assay to identify small molecule agonists of the thyroid receptor (TR) signaling pathway (AID 743066; calls by dose curve)
[13] = molecular target: Estrogen receptor (Homo sapiens) (UniProt P03372); test: qHTS assay to identify small molecule agonists of the estrogen receptor alpha (ER-alpha) signaling pathway using the BG1 cell line (AID 743079); also: nearly all actives have a fitted effect of over 20% in size; also: potency is read from the fitted curve at half-maximal effect
[14] = qHTS assay to identify small molecule antagonists of the estrogen receptor alpha (ER-alpha) signaling pathway using the BG1 cell line (AID 743080; calls by dose curve;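 also: BG1 cells stimulated with 17beta-estradiol alongside compound; series mostly up to about 70 µM; nearly all actives have a fitted effect of over 25% in size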)
Outline: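 After 5 days in phenol-red-free 10% charcoal-stripped FBS medium, BG1-Luc-4E2 cells were seeded, left 24 h at 37 C, co-treated with compounds and 17beta-estradiol for 21.5 h, then assayed for viability and luciferase.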

[15] = qHTS assay to identify small molecule that activate the aryl hydrocarbon receptor (AhR) signaling pathway - cell viability counter screen (AID 743086);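 also: HepG2 liver cells carrying the AhR DRE luciferase reporter; series mostly up to about 70 µM; nearly all actives have a fitted effect of over 45% in size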
Outline: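 Cytotoxicity counter screen: CellTiter-Fluor signal (30 min, 37 C) in 4000 HepG2 cells/well carrying the DRE-luciferase reporter, following 24 h compound exposure at 37 C.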

[16] = molecular target: Peroxisome proliferator-activated receptor gamma (Homo sapiens) (UniProt P37231); test: qHTS assay to identify small molecule agonists of the peroxisome proliferator-activated receptor gamma (PPARg) signaling pathway (AID 743094; active = well fitted activation curve with a large enough effect in the signal ratio in the repeat runs, not every such curve was filed as active; inconclusive = weak or mixed curves, or effect the other way; inactive = no such curve, though single readings can be large or run the other way; the % refers to the signal ratio)
Outline: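 GeneBLAzer PPARg UAS-bla HEK293H cells carrying a stably integrated beta-lactamase reporter were pre-incubated 5 h at 37C, then exposed to compounds in DMSO for 17 h at 37C; LiveBLAzer B/G FRET substrate was added for 1 h at room temperature and fluorescence read.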

[17] = molecular target: Peroxisome proliferator-activated receptor gamma (Homo sapiens) (UniProt P37231); test: qHTS assay to identify small molecule antagonists of the peroxisome proliferator-activated receptor gamma (PPARg) signaling pathway (AID 743191; calls by dose curve; also: series mostly up to about 63 µM; nearly all actives have a fitted effect of over 30% in size)
Outline: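 Beta-lactamase reporter under UAS control in HEK293H PPARg-bla cells; compound treatment 17 h at 37C. Read-out: fluorescence intensity after 1 h room-temperature incubation with LiveBLAzer B/G FRET substrate.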

[18] = qHTS assay for small molecule agonists of the antioxidant response element (ARE) signaling pathway (AID 743202; active = well fitted activation curve with a large enough effect in the signal ratio in the repeat runs, not every such curve was filed as active; inconclusive = weak or mixed curves, or effect the other way; inactive = no such curve, though single readings can be large or run the other way; the % refers to the signal ratio; also: potency is read from the fitted curve at half-maximal effect)
Outline: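 Quantitative high-throughput format in HepG2 cells bearing an integrated ARE-beta-lactamase reporter. Compound exposure lasted 16 h at 37 C, and fluorescence was read 2 h after adding LiveBLAzer B/G substrate at room temperature.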

[19] = qHTS assay for small molecule activators of the heat shock response signaling pathway (AID 743210; active = well fitted activation curve with a large enough effect in the signal ratio in the repeat runs, with a control signal flat, not every such curve was filed as active; inconclusive = weak or mixed curves; the % refers to the signal ratio;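 also: HeLa cells with beta-lactamase reporter driven by heat shock elements; series mostly up to about 63 µM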)
Outline: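 HeLa HSE-bla cells, overnight plating; cpd in DMSO 5 h, 37 C; LiveBLAzer B/G FRET substrate 2.5 h RT; fluorescence intensity read.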

[20] = molecular target: Estrogen receptor (Homo sapiens) (UniProt P03372); test: qHTS assay to identify small molecule antagonists of the estrogen receptor alpha (ER-alpha) signaling pathway (AID 743069; active = well fitted curve in the direction sought with a large enough effect in the signal ratio in the repeat runs, not every such curve was filed as active; inconclusive = weak or mixed curves, or effect the other way; inactive = no such curve, though single readings can be large or run the other way; the % refers to the signal ratio; also: potency is read from the fitted curve at half-maximal effect)
Outline: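 ER-alpha-UAS-bla GripTite HEK293 line; 2% charcoal-stripped FBS overnight; plated, 4 hr 37C/5% CO2; cpd in DMSO + 17beta-estradiol, 18 hr 37C; LiveBLAzer B/G FRET substrate 2 hr RT; fluorescence intensity.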

Measured: Potency

Chain of Aromatase (Homo sapiens) (P11511 whole entry, looked up): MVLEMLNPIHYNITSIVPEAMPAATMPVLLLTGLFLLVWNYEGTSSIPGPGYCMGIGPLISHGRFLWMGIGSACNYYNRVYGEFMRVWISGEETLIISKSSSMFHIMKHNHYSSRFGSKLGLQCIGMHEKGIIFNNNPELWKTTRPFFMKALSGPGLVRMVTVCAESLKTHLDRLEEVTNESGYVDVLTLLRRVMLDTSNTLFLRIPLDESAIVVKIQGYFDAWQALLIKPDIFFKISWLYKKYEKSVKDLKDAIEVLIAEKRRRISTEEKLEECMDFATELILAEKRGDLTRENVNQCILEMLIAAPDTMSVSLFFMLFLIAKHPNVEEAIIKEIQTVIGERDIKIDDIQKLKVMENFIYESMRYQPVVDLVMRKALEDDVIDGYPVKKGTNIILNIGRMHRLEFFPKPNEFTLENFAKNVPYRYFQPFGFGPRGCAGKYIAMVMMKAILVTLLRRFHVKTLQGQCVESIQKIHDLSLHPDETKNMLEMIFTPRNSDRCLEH
Chain of Estrogen receptor (Homo sapiens) (P03372 whole entry, looked up): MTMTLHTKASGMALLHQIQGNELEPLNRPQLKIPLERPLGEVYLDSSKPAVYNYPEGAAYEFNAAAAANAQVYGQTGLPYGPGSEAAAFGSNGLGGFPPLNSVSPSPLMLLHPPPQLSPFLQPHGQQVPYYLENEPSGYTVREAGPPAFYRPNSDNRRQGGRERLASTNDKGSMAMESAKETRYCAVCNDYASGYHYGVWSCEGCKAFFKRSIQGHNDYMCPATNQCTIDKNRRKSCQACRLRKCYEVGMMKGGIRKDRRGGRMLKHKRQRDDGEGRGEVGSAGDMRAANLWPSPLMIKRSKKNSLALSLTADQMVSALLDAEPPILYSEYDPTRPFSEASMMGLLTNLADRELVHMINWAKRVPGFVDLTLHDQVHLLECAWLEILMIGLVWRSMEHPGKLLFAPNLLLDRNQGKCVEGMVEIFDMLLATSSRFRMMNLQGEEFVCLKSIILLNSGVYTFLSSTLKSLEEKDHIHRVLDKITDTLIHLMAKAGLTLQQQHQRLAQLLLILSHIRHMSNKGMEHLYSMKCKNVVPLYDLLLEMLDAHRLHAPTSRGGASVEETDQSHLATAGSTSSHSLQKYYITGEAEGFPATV
Chain of Peroxisome proliferator-activated receptor gamma (Homo sapiens) (P37231 whole entry, looked up): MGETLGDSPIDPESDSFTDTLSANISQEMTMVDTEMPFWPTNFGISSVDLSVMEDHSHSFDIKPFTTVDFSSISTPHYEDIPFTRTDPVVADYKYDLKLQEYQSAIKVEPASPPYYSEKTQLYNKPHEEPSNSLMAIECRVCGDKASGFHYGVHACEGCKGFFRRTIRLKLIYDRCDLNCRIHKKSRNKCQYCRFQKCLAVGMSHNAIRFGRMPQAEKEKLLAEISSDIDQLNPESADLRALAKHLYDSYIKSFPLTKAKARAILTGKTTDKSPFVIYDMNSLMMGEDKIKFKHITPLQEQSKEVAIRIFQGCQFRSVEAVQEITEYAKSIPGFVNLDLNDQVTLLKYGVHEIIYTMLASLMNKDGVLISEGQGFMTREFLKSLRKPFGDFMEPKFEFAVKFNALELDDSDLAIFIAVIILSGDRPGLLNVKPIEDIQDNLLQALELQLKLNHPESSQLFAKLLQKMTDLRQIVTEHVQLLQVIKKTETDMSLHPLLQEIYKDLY
Chain of Aryl hydrocarbon receptor (Homo sapiens) (P35869 whole entry, looked up): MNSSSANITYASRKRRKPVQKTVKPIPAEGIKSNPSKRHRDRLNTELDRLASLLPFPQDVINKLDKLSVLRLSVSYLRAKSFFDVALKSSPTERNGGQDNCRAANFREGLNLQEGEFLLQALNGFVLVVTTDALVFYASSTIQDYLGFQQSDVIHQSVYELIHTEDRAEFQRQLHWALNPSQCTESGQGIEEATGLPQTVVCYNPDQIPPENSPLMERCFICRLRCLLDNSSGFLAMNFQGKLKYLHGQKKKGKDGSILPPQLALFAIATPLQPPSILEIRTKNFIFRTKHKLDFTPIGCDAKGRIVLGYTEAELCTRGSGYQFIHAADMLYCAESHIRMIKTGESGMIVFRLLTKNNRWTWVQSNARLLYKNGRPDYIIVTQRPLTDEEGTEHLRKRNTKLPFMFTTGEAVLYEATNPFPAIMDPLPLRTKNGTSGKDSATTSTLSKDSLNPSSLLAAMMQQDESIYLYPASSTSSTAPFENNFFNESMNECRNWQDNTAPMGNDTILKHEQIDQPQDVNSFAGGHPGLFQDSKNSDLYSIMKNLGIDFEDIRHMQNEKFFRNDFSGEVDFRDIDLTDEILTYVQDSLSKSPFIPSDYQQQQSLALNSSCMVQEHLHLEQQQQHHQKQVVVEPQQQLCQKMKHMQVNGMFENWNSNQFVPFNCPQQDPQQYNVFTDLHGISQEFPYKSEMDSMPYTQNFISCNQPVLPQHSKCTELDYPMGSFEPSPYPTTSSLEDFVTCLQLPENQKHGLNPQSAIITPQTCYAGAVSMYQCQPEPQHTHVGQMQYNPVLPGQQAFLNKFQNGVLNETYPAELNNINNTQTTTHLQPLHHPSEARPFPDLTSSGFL

CCCCCCCCCCCCCCCC[N+](C)(C)CC
active: [1] 5.96 µM and 15.4 µM | [2] 4.22 µM and 6.13 µM | [3] 19 µM and 55.1 µM | [5] 54.6 µM | [6] 9.44 µM and 8.66 µM | [7] 21.1 µM and 48.7 µM | [9] 17.4 µM and 26.6 µM | [10] 54.6 µM | [11] 39 µM and 23.7 µM
inactive: [4] | [8]

C=Cc1ccccc1C=C
not listed: [3] | [9] | [20]
inactive: all other assays above

OC[C@@H](O)[C@@H](O)CO
not listed: [2] | [17]
inactive: all other assays above

Cc1cc(-c2ccc(N=Nc3cc(S(=O)(=O)O)c4ccccc4c3N)c(C)c2)ccc1N=Nc1cc(S(=O)(=O)O)c2ccccc2c1N
inactive: [12] | [7] | [8] | [17] | [9] | [10] | [11] | [19]
active: [1] 61.4 µM | [2] 27.4 µM | [5] 30.8 µM | [18] 12.3 µM

Nc1nc(N)nc(-c2cc(Cl)ccc2Cl)n1
not listed: [4] | [6] | [13] | [14] | [16] | [17] | [20]
inactive: all other assays above

Cc1cc(-n2nc3ccc(Cl)cc3n2)c(O)c(C(C)(C)C)c1
inactive: [1] | [2] | [12] | [3] | [5] | [15] | [9] | [18] | [10] | [11] | [19]

Cc1cc(C(C)(C)C)c(O)c(C)c1Cn1c(=O)n(Cc2c(C)cc(C(C)(C)C)c(O)c2C)c(=O)n(Cc2c(C)cc(C(C)(C)C)c(O)c2C)c1=O
active: [20] 17.4 µM [inconclusive]
not listed: [2] | [6] | [17] | [19]
inactive: all other assays above

Cc1ccc(N/N=c2\c(=O)cc/c(=N\Nc3ccc(S(=O)(=O)O)cc3)c2=O)c(C)c1
active: [1] 61.1 µM | [5] 54.5 µM | [7] 27.3 µM | [8] 8.63 µM
not listed: [2] | [9] | [15] | [17]
inactive: all other assays above

Cc1ccc(C)cc1
not listed: [2] | [6] | [15] | [16] | [17]
inactive: all other assays above

COC(C)=O
not listed: [2] | [15] | [17]
inactive: all other assays above

Nc1ccc(NCCO)c([N+](=O)[O-])c1
inactive: [12] | [3] | [6] | [16] | [17] | [9] | [10] | [11] | [19]
active: [1] 54.5 µM | [8] 15.4 µM

Oc1cc(Cl)cc(Cl)c1Cl
active: [18] 62.6 µM
not listed: [2] | [3] | [5] | [6] | [8] | [13] | [17] | [20]
inactive: all other assays above

CNC(=O)c1ccccc1Sc1ccc2c(/C=C/c3ccccn3)n[nH]c2c1
inactive: [1] | [12] | [6] | [15] | [10] | [11] | [19]
active: [8] 3.76 µM

Oc1ccccc1O
active: [1] 17.4 µM and 15.4 µM | [6] 27.6 µM | [7] 31 µM | [18] 30.6 µM
inactive: [12] | [5] | [15] | [16] | [17] | [9] | [11] | [19]

C=CC(=O)OCCOC(=O)C=C
inactive: [12] | [3] | [5] | [8] | [15] | [10]
active: [1] 61.1 µM | [4] 17.4 µM [inconclusive] | [13] 1.72 µM | [7] 54.5 µM | [18] 61.1 µM | [11] 6.92 µM

From PubChem BioAssay (Tox21)
